An excerpt weighted towards active compounds, which were near 3.6% of everything screened.
bCat KO growth – beta-catenin-lacking colon tumor cell growth suppression | HCT116 beta-catenin knockout viability, CellTiter-Glo, 60 h; stronger effect = lower value | viability, % at 10 µM | hit rate 1.5% among 140,000 | AID 818;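 active = viability at or under a set limit, the compound median less 4 SD, cut at about 6% in these data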;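 note: 0% = Hyamine 1622 control at 20 µM and 100% = untreated cell control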
WT yeast gro inh – growth inhibition of WT yeast, mitochondrial fusion screen; mitochondrial fusion phenotypic screen, WT strain; inhibition, % at 10 µM; hit rate 2.1% among 190,000; AID 1362; in the data active = inhibition above about 58%; tested in S. cerevisiae
hDAT+cocaine – modulates human dopamine transporter uptake under cocaine; LLC-PK1 hDAT cells, [14C]-dopamine uptake with cocaine IC80; actives deviate in either direction; Q01959; AID 449768; B-score at 10 µM; hit rate 1.3% among 110,000;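 active = Z score or B-score, a plate-position-corrected score, falls beyond the plate's 99.7% confidence bounds, in either direction; inactive = both scores lie inside the 99.7% bounds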;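 note: scored against the spread of the other compound wells on the same plate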
Target sequence (Q01959 whole entry, looked up): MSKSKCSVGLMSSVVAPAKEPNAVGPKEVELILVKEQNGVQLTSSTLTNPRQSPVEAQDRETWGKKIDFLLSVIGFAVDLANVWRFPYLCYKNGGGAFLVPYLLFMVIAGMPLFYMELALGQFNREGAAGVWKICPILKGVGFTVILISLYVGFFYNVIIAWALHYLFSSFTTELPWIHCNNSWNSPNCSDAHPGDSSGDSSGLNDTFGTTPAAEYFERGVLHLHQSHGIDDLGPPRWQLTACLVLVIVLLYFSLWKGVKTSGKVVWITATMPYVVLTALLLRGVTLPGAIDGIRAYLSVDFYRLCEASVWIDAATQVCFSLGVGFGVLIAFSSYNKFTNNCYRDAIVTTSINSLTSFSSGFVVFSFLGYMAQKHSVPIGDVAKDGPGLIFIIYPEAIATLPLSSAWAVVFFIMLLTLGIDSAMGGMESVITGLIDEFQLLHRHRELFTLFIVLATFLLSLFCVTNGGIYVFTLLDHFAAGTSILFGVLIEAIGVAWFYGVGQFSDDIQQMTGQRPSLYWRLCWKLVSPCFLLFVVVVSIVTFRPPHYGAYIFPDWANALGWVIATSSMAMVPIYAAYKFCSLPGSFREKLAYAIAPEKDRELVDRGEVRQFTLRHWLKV
PTEN del growth – growth suppressors of cells with PTEN tumor suppressor deletion; HCT116 PTEN-null viability, CellTiter-Glo, 60 h; stronger effect = lower value; viability, % at 10 µM; hit rate 1.2% among 140,000; AID 827;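 active = viability at or below a set limit, 4 SD under the median of all tested compounds, cut at about 3.7% in these data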;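 note: PTEN knockout HCT116 line with beta catenin targeted HCT116 as companion control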
Active calls of the source: *; / = no result shown.

SMILES | bCat KO growth | WT yeast gro inh | hDAT+cocaine | PTEN del growth
CS(=O)(=O)N1N=C(c2cccs2)CC1c1ccc(Cl)o1 (centres undefined) | / | -5 | / | /
Cn1c(N)c(C#N)c2c(c1=S)COC(C)(C)C2 | 102 | -5 | / | 106
CCOc1ccc(C(=O)CC(NCc2cccs2)C(=O)O)cc1 (centres undefined) | / | -6 | / | /
FC(F)Oc1ccc(/C=N/N2CCCCC2)c(OC(F)F)c1 | / | -18 | / | /
CCN(CC)S(=O)(=O)c1ccc(Cl)c(NC(=O)COC(=O)/C=C/c2ccc(O)c(OC)c2)c1 | 102 | -15 | / | 90
CN1CCN(c2ccc(NC(=O)c3ccc(-c4ccc(Br)cc4)o3)cc2)CC1 | / | 81 | / | /
Cc1cc(C)cc(N=C2SC(CC(=O)Nc3ccccc3)C(=O)N2CCN2CCOCC2)c1 (centres undefined) | / | 54 | / | /
C=C(C)C1CC=C(C)/C(=N/NC(=O)C2CC2c2ccccc2)C1 (centres undefined) | / | -14 | / | /
CCCCNC(=O)NC1(C(F)(F)F)Oc2ccccc2O1 | 84 | -9 | -1.9* | 94
FC(F)Sc1ccc(NC(=S)NCc2ccccc2)cc1 | / | 60* | / | /
S=C1NC(c2cccs2)=CC(c2ccc(Br)cc2)N1 (centres undefined) | 85 | 72* | / | 83
CCOc1ccc(N2C(=O)CC(NCCNc3ccc(C(=O)c4cccs4)cc3)C2=O)cc1 (centres undefined) | / | 7 | / | /
CC1=CC(=O)C=C(C)C1=NOS(=O)(=O)c1ccccc1 | 1.6* | -22 | -0.7 | 2.7*
COC(=O)c1nn(-c2ccccc2)c(Cl)c1/C=N/OCc1ccc(C)cc1 | 89 | 20 | 1.6* | 94
Cn1cc([N+](=O)[O-])c(C(=O)Nc2nc(-c3ccc(Cl)cc3)cs2)n1 | 2.1* | 23 | -0.26 | 1.4*
Cc1c(-n2c(SCC(=O)C(C)(C)C)nc3ccccc3c2=O)c(=O)n(-c2ccccc2)n1C | / | 6 | / | /
COC(=O)c1cn(CC(=O)N2CCCCCC2)c2ccccc12 | 90 | -1 | 0.039 | 82
O=C(Cc1cccs1)N1CCC(c2nc3c(nnn3Cc3ccc(F)cc3)c(=O)[nH]2)CC1 | 85 | 5 | 1.8 | 83
O=C1C(Cl)=C(N2CCN(c3ccccc3[N+](=O)[O-])CC2)C(=O)c2ccccc21 | 0.9* | 24 | / | 1.2*
Clc1ccc2[nH]c3c(NCCCN4CCOCC4)ncnc3c2c1 | 5.0* | 1 | -0.33 | 5
COc1cccc(-c2csc(N3CCN(C(=O)Nc4ccc(Cl)cc4)CC3)n2)c1 | / | 67* | / | /
COc1ccc(C2C(C#N)=C(N)Oc3c2sc2nc(C)cc(C)c32)cc1 (centres undefined) | 0.9* | 11 | 0.17 | 0.6*
CCc1nnc(NC(=O)C2Cc3ccccc3CN2S(=O)(=O)c2cccs2)s1 (centres undefined) | 60 | 20 | 0.81 | 72
COC(=O)c1ccc(-n2c(C)ccc2-c2ccccc2)cc1 | 55 | 64 | -1.3 | 52
CCOC(=O)c1cnc2ccc(OCC)cc2c1N1CCN(c2ccccc2OC)CC1 | 72 | 79* | 1 | 77
SMILES | bCat KO growth | WT yeast gro inh | hDAT+cocaine | PTEN del growth
CC(=O)c1ccc(Oc2ncnc3sccc23)c(CN2CCOCC2)c1 | 97 | -20 | -7.9* | 90
CC(C)CNC(=O)COC(=O)CCC(=O)c1cccs1 | 86 | -6 | / | 97
C=CCn1c(-c2ccc(N)cc2)nc2ccccc21 | 99 | 7 | -0.065 | 81
Oc1ccc(CN2CCc3ccccc3C2)c2cccnc12 | 2.1* | -10 | 1 | 1.7*
COc1ccc(NC(=O)/C(Cl)=C(/Cl)S(=O)(=O)Cc2ccc(C)cc2)cn1 | 3.1* | 77 | -0.61 | 2.0*
Cc1ccc(S(=O)(=O)c2c(C)nn(C(C)(C)C)c2OC(=O)CC(C)C)cc1 | / | 70* | / | /
Cc1ccccc1Cc1c(C)nc2c(C(=O)NCc3ccco3)cnn2c1C | 85 | 7 | 3* | 81
CCC(CC)C(=O)c1c[nH]c(C(=O)NN)c1 | / | -6 | / | /
CC(C)NC(=O)NC(=O)COC(=O)Cc1c(F)cccc1Cl | / | -16 | / | /
CNC(=S)N(CCc1c(C)[nH]c2ccc(Cl)cc12)Cc1cccs1 | / | 78 | / | /
O=C(Nc1nc(-c2ccccn2)cs1)c1ccc(Cl)s1 | 8 | 66 | 1.5 | 16
CCN(CC)S(=O)(=O)c1ccc(OC)c(NC(=O)c2cccc([N+](=O)[O-])c2C)c1 | / | / | -7.7* | /
O=C(Oc1c(CN2CCOCC2)cc(Cl)c2cccnc12)c1ccc(F)cc1 | 5.0* | -1 | -0.058 | 1.9*
O=C(OCCN1CCN(c2ncc(C(F)(F)F)cc2Cl)CC1)c1ccc(F)cc1 | 95 | -12 | 0.084 | 95
CCc1ccc(/C=C/C(=O)c2cc(Br)ccc(=O)c2O)cc1 | 5.1* | -6 | 0.13 | 7
COC(=O)c1ccc(NC(=O)c2ccccc2N(C)S(C)(=O)=O)cc1 | 94 | 5 | -2.7* | 90
Nc1c(C(=O)Nc2nc3ccccc3s2)sc2nc(-c3cccs3)ccc12 | -0.1* | 8 | -0.071 | 0.1*
O=C(OC1CCN(c2ncc(C(F)(F)F)cc2Cl)CC1)c1ccccc1 | 58 | 64* | 0.92 | 73
CCOC(=O)C1=C(C)NC(SC)=NC1c1ccc(OC)cc1 (centres undefined) | 91 | 1 | 1.7 | 101
CCOC(=O)N1CCN(S(=O)(=O)c2cc([N+](=O)[O-])c(C)cc2C)CC1 | / | 0 | / | /
Cc1nn(Cc2c(F)c(F)c(F)c(F)c2F)c(C)c1NC(=O)c1cccc(COc2ccc(Cl)cc2)c1 | 85 | 10 | -0.45 | 79
CCOC(=O)c1[nH]c2ccccc2c1NC(=S)Nc1cccc(C)c1C | 77 | -8 | / | 80
CNC(=O)c1nnsc1S(=O)(=O)c1ccc(Cl)cc1 | / | 69* | / | /
CCOC(=O)C1CCN(S(=O)(=O)c2c(C)[nH]c(=O)[nH]c2=O)CC1 | 87 | -8 | -0.5 | 96
N#Cc1cc(-c2ccccc2)oc1NC(=O)c1ccco1 | 98 | 10 | -8.8* | 107
SMILES | bCat KO growth | WT yeast gro inh | hDAT+cocaine | PTEN del growth
COc1ccc(CNC(=O)C2CC(c3ccc(OC)cc3)=NO2)cc1 (centres undefined) | 116 | 2 | -3.4* | 87
Cc1cccc2c1N(CCCOc1ccccc1)C(=O)C2=O | 81 | -1 | -2.5 | 82
CN(Cc1ccccc1)S(=O)(=O)c1ccc(C(=O)Nc2nnc(C3CC3)o2)cc1 | 19 | 74* | -0.58 | 19
COc1cc(C(=O)O/N=C2/C=CC(=O)C(C)=C2C)cc(OC)c1OC | 18 | -6 | / | 2.5*
Cc1cc(C)cc(C(=O)N2CC(=O)Nc3ccccc32)c1 | 18 | 18 | -3.3* | 16
Cc1cc(N2CCOCC2)nc(NCc2ccccc2)n1 | 93 | 5 | -1.2 | 75
Cc1cc(C(=O)Nn2c(-c3ccc(Br)cc3)nc3ccccc3c2=O)ccc1[N+](=O)[O-] | 73 | 68* | / | 75
C/C(=N\Nc1ccc(Cl)c(Cl)c1)c1ccc(-n2ccnc2)cc1 | 75 | 69* | / | 68
CCOC(=O)c1nnc(-c2ccc(C)cc2)nc1Oc1ccccc1Cl | 86 | 2 | -0.14 | 102
Cc1ccc(-n2[nH]c(C)c(/C=N/c3ccccn3)c2=O)cc1 | 55 | 35 | 0.26 | 58
CN(C)c1nc(Cl)nc(N(C#N)CCOc2ccccc2)n1 | / | -18 | / | /
O=C(NN1C(=O)C2C(c3ccccc3)C=CC(c3ccccc3)C2C1=O)c1cccc(Br)c1 (centres undefined) | 90 | 46 | / | 88
CCOc1ccc(Oc2c(/C=N/NC(=O)COc3ccccc3OC)c(C)nn2-c2ccccc2)cc1 | 50 | 67* | / | 39
CC(=O)C1=C(c2ccc(Br)cc2)C(=O)c2ccccc2C1=O | 1.6* | 93* | / | 1.4*
